The source made the active and inactive calls. A call without a number means that no potency is given here. Calls follow the shape of the dose curve; as a rule, active = well fitted inhibition curve with a large enough effect; inconclusive = small, poorly fitted or top-dose-only effect; inactive = flat fitted curve, though single readings scatter.
These compounds were tested against Phosphoglycerate kinase, glycosomal (Trypanosoma brucei brucei) (UniProt P07378) (assay: qHTS Validation Assay to Find Inhibitors of Phosphoglycerate Kinase (AID 504547)). Conditions: enzymatic PGK inhibition, coupled luminescence read-out; series mostly up to 57.5 µM.
Excerpt: NIH Molecular Libraries Probe Production Network [MLPCN]
NIH Chemical Genomics Center [NCGC]
PI Name: Malcolm Walkinshaw, University of Edinburgh
Several species of the Trypanosomatidae family of parasitic protozoans cause a spectrum of diseases
throughout the tropical and subtropical world. Sleeping sickness, caused by two subspecies of Trypanosoma brucei, is endemic to areas of sub-Saharan Africa, while Chagas disease, a manifestation of Trypanosoma cruzi infection, is prevalent throughout Central and South America. In addition, many species of Leishmania are responsible for a range of cutaneous and visceral diseases, causing ulcers, destructive lesions and kalaazar, a lethal infection of the viscera. Collectively, these organisms infect 30 million people worldwide (~500 million live in endemic areas), and account for ~130,000 deaths annually. Given their debilitating and prevalent nature, trypanosomatid parasites impose a heavy medical, economic and social burden on entire populations, primarily in the developing world. The problem is further exacerbated by the fact that existing treatments have progressed little in the past 50 years, and current drugs show high toxicity and poor efficacy.
Blood-stream stages of T. brucei are entirely dependent on glycolysis as a source of ATP, and the tricarboxylic acid cycle and oxidative phosphorylation are both repressed. Glycolysis in axenically cultured T. cruzi, representing the intracellular pathogenic stage, is also essential for these parasites. […] Previous studies have shown that the glycolytic enzyme, phosphoglycerate kinase (PGK), is a viable target for drugs to kill these parasites.
NCGC Assay Protocol Summary:
Briefly, 3ul of substrate/PGK buffer (columns 1,2,5-48) are dispensed into Greiner white solid bottom 1536-well assay plates; columns 3-4 receive only TEA buffer as 0x PGK controls. Compounds are then transferred via Kalypsys pin tool equipped with 1536-pin array (10nl slotted pins, V&P Scientific, San Diego, CA). Following addition of compound, 1ul of GAPDH (100nM final concentration, all columns) is added to initiate the reaction (this upstream coupling enzyme is necessary for in-well production of PGK substrate, 1,3-bisphosphoglycerate (1,3-BPG), which is unstable and not commercially available). The plates are then incubated at room temperature for 60 minutes. Kinase-Glo Plus reagent is added (2ul) and plates incubated for 10 minutes, before being transferred to a ViewLux high-throughput CCD imager (PerkinElmer) wherein single end-point measurements of luminescence are acquired using a clear filter. All reagents are diluted in an assay buffer consisting of 100mM TEA (pH 7.6), 5mM MgCl2 and 0.01% Tween-20.
Potency is read from the fitted curve at half-maximal effect.

Phosphoglycerate kinase, glycosomal (Trypanosoma brucei brucei), sequence (P07378 whole entry, looked up): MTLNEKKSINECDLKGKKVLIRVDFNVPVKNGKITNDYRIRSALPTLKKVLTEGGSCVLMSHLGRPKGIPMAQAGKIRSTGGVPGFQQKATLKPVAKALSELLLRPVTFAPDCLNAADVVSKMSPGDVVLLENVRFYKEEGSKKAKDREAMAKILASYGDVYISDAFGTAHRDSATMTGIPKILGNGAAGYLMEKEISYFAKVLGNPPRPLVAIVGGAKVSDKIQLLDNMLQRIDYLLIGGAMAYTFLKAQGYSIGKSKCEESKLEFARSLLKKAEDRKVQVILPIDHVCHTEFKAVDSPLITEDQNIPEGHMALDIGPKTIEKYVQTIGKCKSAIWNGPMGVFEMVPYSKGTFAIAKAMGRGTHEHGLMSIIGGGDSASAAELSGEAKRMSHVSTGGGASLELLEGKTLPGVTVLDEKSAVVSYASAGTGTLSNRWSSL

| SMILES | Potency |
| --- | --- |
| N[C@@]1(C(=O)O)CC[C@@H](C(=O)O)C1 | inactive |
| CC(=O)NBr | inactive |
| CCN1C[C@@]2(COC)C3[C@@H](OC)C4[C@@H]1C3([C@@H]1C[C@]3(O)[C@H](OC(=O)c5ccccc5)[C@@H]1[C@]4(OC(C)=O)[C@@H](O)[C@@H]3OC)[C@H](OC)C[C@H]2O | inactive |
| CCCN(CCC)C1CCc2cccc(O)c2C1 (stereo not given) | inactive |
| CCCN1CCc2cc(O)cc3c2[C@H]1Cc1ccc(O)c(O)c1-3 | inactive |
| C[N+](C)(C)CC#CCOC(=O)Nc1cccc(Cl)c1 | inactive |
| CC12NC(Cc3ccccc31)c1ccccc12 (stereo not given) | inactive |
| CCS(=O)(=O)Nc1cccc(C(=C2CCCCC2)c2cnc[nH]2)c1 | inactive |
| CCCn1c(C)c(C(=O)c2ccc3ccccc3c2)c2ccccc21 | inactive |
| C[C@H](Cc1ccc2c(c1)OC(C(=O)O)(C(=O)O)O2)NC[C@H](O)c1cccc(Cl)c1 | inactive |
| CCCC[N+]1(C)C2CC(OC(=O)[C@H](CO)c3ccccc3)CC1C1OC12 (stereo not given in full) | inactive |
| NCC(O)c1cc(O)c(O)cc1F (stereo not given) | 21.3 µM (active) |
| C[N+](C)(C)CCOC(=O)CBr | inactive |
| COc1cc(CC(C)N)c(OC)cc1I (stereo not given) | inactive |
| CCCN(CCC)[C@H]1CCc2c(F)ccc(O)c2C1 | inactive |
| c1ccc2c(c1)[I+]c1ccccc1-2 | inactive |
| CC(C)NP(=O)(NC(C)C)OP(=O)(NC(C)C)NC(C)C | inactive |
| CCN(CCCl)Cc1ccccc1Br | inactive |
| NC(=O)c1ccc(OCC(O)CN2CC=C(c3ccc(F)cc3)CC2)cc1 (stereo not given) | inactive |
| CC(C)(C)c1o[nH]c(=O)c1CC(N)C(=O)O (stereo not given) | inactive |

| SMILES | Potency |
| --- | --- |
| OC1CCCCC1N1CCC(c2ccccc2)CC1 (stereo not given) | inactive |
| CN1CCc2cc(O)cc3c2[C@H]1Cc1ccc(O)c(O)c1-3 | inactive |
| CN1CC[C@@]2(C)c3cc(OC(=O)Nc4ccccc4)ccc3N(C)[C@@H]12 | inactive |
| CCNC(=O)[C@H]1O[C@@H](n2cnc3c(N)ncnc32)[C@H](O)[C@@H]1O | inactive |
| NCCCP(=O)(O)O | inactive |
| N[C@@H](CCl)C(=O)O | inactive |
| CCCN1CC[C@@H]2c3cc(O)ccc3CC[C@@H]21 | inactive |
| CN(C(=O)Cc1ccc(Cl)c(Cl)c1)C(CN1CCCC1)c1cccc(OCC(=O)O)c1 (stereo not given) | inactive |
| Nc1ccc(CCN2CCN(c3cccc(C(F)(F)F)c3)CC2)cc1 | inactive |
| COc1ccc2[nH]cc(CCN)c2c1 | inactive |
| CC(N)[C@H](O)c1ccc(O)c(O)c1 (stereo not given in full) | 7.57 µM (active) |
| C[C@@H]1O[C@@H](O[C@H]2C[C@@H](O)[C@]3(CO)[C@@H]4C(CC[C@]3(O)C2)[C@@]2(O)CC[C@H]([C@@H]3COC(=O)C3)[C@@]2(C)C[C@H]4O)[C@H](O)[C@H](O)[C@H]1O (stereo not given in full) | inactive |
| O=S1(=O)N(CCN2CC=C(c3c[nH]c4cc(F)ccc34)CC2)c2cccc3c2N1CCC3 | inactive |
| N#CCCN | inactive |
| C[N+]1(C)CCOC(O)(c2ccc(-c3ccc(C4(O)C[N+](C)(C)CCO4)cc3)cc2)C1 (stereo not given) | inactive |
| C=CCN1C[C@@H](C)N([C@H](c2ccc(C(=O)N(CC)CC)cc2)c2cccc(OC)c2)C[C@@H]1C | inactive |
| c1ccc2c(N3CCNCC3)cccc2c1 | inactive |
| CN(N=O)c1ccc(O)c(O)c1 | 6.01 µM (active) |
| CCCN(CCC)[C@@H]1CCc2cccc(O)c2C1 | inactive |
| c1ccc2cc(CC3=NCCN3)ccc2c1 | inactive |
